Compounds without any hit were thinned out: in the full panel of roughly 83,000, 20% have a hit.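 Treatment: one concentration, 48 hours, 96-well format. Scoring: percent growth, with anything below 10 considered active.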 Activity calls are given as the source filed them.
Key:
Experiment in all cases: NCI-60 one-dose screen, 48 h (100 = growth as untreated, 0 = no growth, -100 = all killed)
HCT-15 colon = settings: 10 µM unless noted
HT29 colon = settings: 10 µM unless noted
SNB-75 CNS = settings: 10 µM unless noted
SNB-19 CNS = settings: 10 µM unless noted
U251 CNS = settings: 10 µM unless noted
PC-3 prostate = settings: 10 µM unless noted
SK-MEL-5 melanoma = settings: 10 µM unless noted
UACC-62 melanoma = settings: 10 µM unless noted
LOX IMVI melanoma = settings: 10 µM unless noted
SK-MEL-28 melanoma = settings: 10 µM unless noted
SK-MEL-2 melanoma = settings: 10 µM unless noted
SN12C renal = settings: 10 µM unless noted
UO-31 renal = settings: 10 µM unless noted
TK-10 renal = settings: 10 µM unless noted
ACHN renal = settings: 10 µM unless noted
CAKI-1 renal = settings: 10 µM unless noted
A498 renal = settings: 10 µM
HL-60(TB) leukemia = settings: 10 µM unless noted
CCRF-CEM leukemia = settings: 10 µM unless noted
EKVX NSCLC = settings: 10 µM unless noted

Measured: growth

O=C([O][Hg][CH2]C1OCCOC1[CH2][Hg][O]C(=O)c1ccccc1)c1ccccc1 (configuration not stated)
inactive: HT29 colon 83.6% | SNB-75 CNS 92.5% | SNB-19 CNS 105% | U251 CNS 43% | PC-3 prostate 70.5% | SK-MEL-5 melanoma 93.1% | UACC-62 melanoma 106% | SK-MEL-2 melanoma 95.4% | SN12C renal 76.2% | A498 renal 132%
active: HCT-15 colon -79.5% | LOX IMVI melanoma -92.7% | SK-MEL-28 melanoma -96.7% | UO-31 renal -94.8% | TK-10 renal -99.5% | ACHN renal -99.5% | CAKI-1 renal -94.7% | HL-60(TB) leukemia -24.7% | CCRF-CEM leukemia -15.8%

CCC1(C(C)C)C(=O)NC(=S)NC1=O
inactive: HCT-15 colon 97.6% | HT29 colon 112% | SNB-75 CNS 95.5% | SNB-19 CNS 108% | U251 CNS 95.9% | PC-3 prostate 95.6% | SK-MEL-5 melanoma 98.8% | UACC-62 melanoma 103% | LOX IMVI melanoma 102% | SK-MEL-28 melanoma 109% | SK-MEL-2 melanoma 117% | SN12C renal 103% | UO-31 renal 97.4% | TK-10 renal 107% | ACHN renal 98.5% | CAKI-1 renal 99.8% | A498 renal 92.8% | HL-60(TB) leukemia 102% | CCRF-CEM leukemia 97.3%

CCCCCCCCCCCCCC[P+](CCCCCC)(CCCCCC)CCCCCC
active: HCT-15 colon 7.54% | HT29 colon -58.2% | SNB-75 CNS -31.4% | SNB-19 CNS 8.99% | U251 CNS -68.4% | PC-3 prostate -78.1% | SK-MEL-5 melanoma -100% | UACC-62 melanoma -28.1% | LOX IMVI melanoma -68.5% | SK-MEL-28 melanoma -97.8% | SK-MEL-2 melanoma -3.57% | SN12C renal -79.1% | UO-31 renal -36.6% | TK-10 renal -43.3% | ACHN renal -26% | CAKI-1 renal 4.01% | A498 renal -48.3%
inactive: HL-60(TB) leukemia 43.1% | CCRF-CEM leukemia 26.5%

COC[C@@H]1C[C@@]2(C)[C@@H](CC[C@@H]3[C@@H]2CC[C@@]2(C)[C@H]3CC[C@]2(C)O)CC1=O
inactive: HCT-15 colon 94.8% | HT29 colon 83.4% | SNB-75 CNS 90.4% | SNB-19 CNS 113% | U251 CNS 93.7% | PC-3 prostate 96.8% | SK-MEL-5 melanoma 106% | UACC-62 melanoma 100% | LOX IMVI melanoma 95.2% | SK-MEL-28 melanoma 96.4% | SK-MEL-2 melanoma 83.2% | SN12C renal 107% | UO-31 renal 91.1% | TK-10 renal 85.2% | ACHN renal 92.6% | CAKI-1 renal 94.4% | A498 renal 111% | HL-60(TB) leukemia 78.6%

Nc1ccc(-c2nc3cc(F)ccc3[se]2)cc1F
inactive: HCT-15 colon 52.8% | HT29 colon 61% | SNB-75 CNS 76.6% | SNB-19 CNS 95.3% | U251 CNS 87.2% | PC-3 prostate 74.3% | SK-MEL-5 melanoma 82.1% | UACC-62 melanoma 71.9% | LOX IMVI melanoma 88.2% | SK-MEL-28 melanoma 115% | SK-MEL-2 melanoma 97.7% | EKVX NSCLC 49.2% | UO-31 renal 38.5% | TK-10 renal 43.6% | ACHN renal 30.3% | A498 renal 13.5% | HL-60(TB) leukemia 64.9% | CCRF-CEM leukemia 44.8%

O=C(O)CNC(=O)C(Cl)(Cl)Cl
inactive: HCT-15 colon 96% | HT29 colon 97.1% | SNB-75 CNS 85.1% | SNB-19 CNS 100% | U251 CNS 84.8% | PC-3 prostate 91.6% | SK-MEL-5 melanoma 99% | UACC-62 melanoma 102% | LOX IMVI melanoma 99% | SK-MEL-28 melanoma 96.6% | SK-MEL-2 melanoma 111% | SN12C renal 100% | UO-31 renal 87.6% | TK-10 renal 95.6% | ACHN renal 92.7% | CAKI-1 renal 89.1% | A498 renal 96.2% | HL-60(TB) leukemia 80.8%

ClCCN(CCCl)Cc1ccc(Nc2ccnc3cc(Cl)ccc23)cc1
inactive: HCT-15 colon 48.2% | HT29 colon 10.2% | SNB-75 CNS 45.1% | SNB-19 CNS 60.8% | U251 CNS 22.4% | PC-3 prostate 47.3% | SK-MEL-5 melanoma 54.2% | UACC-62 melanoma 26.8% | LOX IMVI melanoma 20.1% | SK-MEL-28 melanoma 67.1% | SN12C renal 18.8% | UO-31 renal 34.6% | TK-10 renal 59.5%
active: SK-MEL-2 melanoma -19.5% | ACHN renal 5.15% | CAKI-1 renal -32.8% | HL-60(TB) leukemia -38.6%

CCC1(C)CC(CCNCc2ccccc2O)(c2ccc(C)cc2)CCO1 (configuration not stated)
inactive: HCT-15 colon 98.3% | HT29 colon 107% | SNB-75 CNS 91.8% | SNB-19 CNS 102% | U251 CNS 99.1% | PC-3 prostate 99.1% | SK-MEL-5 melanoma 97.7% | UACC-62 melanoma 103% | LOX IMVI melanoma 99.8% | SK-MEL-28 melanoma 106% | SK-MEL-2 melanoma 104% | SN12C renal 105% | UO-31 renal 101% | TK-10 renal 106% | ACHN renal 102% | CAKI-1 renal 106% | A498 renal 103% | HL-60(TB) leukemia 97.3% | CCRF-CEM leukemia 103%

Source: PubChem BioAssay (NCI)
